{"source": "PubChem BioAssay AID720553", "about": "(National Center for Advancing Translational Sciences (NCATS), 2013)", "note": "In all, about 340,000 compounds went through this assay and about 3,300 (0.97%) were called active. The sample holds actives, similar compounds and a random draw of the others, so the mix is not that of the screen. A number with no mark means an inactive call.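 The calls were made as follows: active = maximum activity change below -70%; inconclusive = maximum activity change from -70% to -50%; inactive = maximum activity change above -50%.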 % is scaled to controls: 0 for no effect and ±100 for the full control effect."}
{"tested_on": "Potassium voltage-gated channel subfamily H member 2, brain isoform KCNH2 3.1 (human)", "assay": "qHTS for Inhibitors of KCHN2 3.1: Mutant qHTS", "details": "U2OS KCNH2 3.1, thallium flux FluxOr; active compounds read low", "summary_of_the_method": "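FluxOr-based Tl+ influx in U2OS cells transduced with KCNH2 3.1 virus; rate constants normalized to DMSO controls.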"}
{"smiles": "CC(C)(C)n1nnnc1C(c1ccc(Cl)cc1)N1CCSCC1", "note": "(centres undefined)", "activity change": "-3.03%"}
{"smiles": "CCOC(=O)N1CCN(Cc2nc(N)nc(Nc3ccc(C)cc3)n2)CC1", "activity change": "-78.5% (active)"}
{"smiles": "CC(C)Oc1ccc(/C=N/NC(=O)c2nnn(-c3nonc3N)c2CN(C)C2CCCCC2)cc1", "activity change": "-81.3% (active)"}
{"smiles": "Cn1c(SCC(=O)N2CCCc3ccccc32)nc2ccccc2c1=O", "activity change": "-2.54%"}
{"smiles": "CC1(C)Cc2c(C#N)c(SCc3nc4ccccc4[nH]3)nc(N3CCOCC3)c2CO1", "activity change": "1.1%"}
{"smiles": "CCOC(=O)c1c(C)[nH]c(C)c1C(=O)COC(=O)/C=C/c1cccc([N+](=O)[O-])c1", "activity change": "-1.51%"}
{"smiles": "Cc1cc(Nc2ccc(C)c(C)c2)n2ncnc2n1", "activity change": "30.4%"}
{"smiles": "COc1ccc(NC(=O)CN(C)C(=O)c2cc(C)oc2C)cc1", "activity change": "-19.2%"}
{"smiles": "CN(CC#CCC(c1ccccc1)c1ccccc1)C(C)(C)C", "activity change": "-77% (active)"}
{"smiles": "O[C@H]1C[C@H](c2ccc(Cl)cc2)N(Cc2cccs2)C[C@@H]1n1cc(C2CC2)nn1", "activity change": "8.43%"}
{"smiles": "Cc1ccc(Cc2c(-c3ccc(C)cc3)nc3c4ccccc4ccn23)cc1", "activity change": "-46.3%"}
{"smiles": "COc1cccc(CC2(CO)CCCN(Cc3nc(-c4cccs4)oc3C)C2)c1", "note": "(centres undefined)", "activity change": "-14.6%"}
{"smiles": "COc1ccc2[nH]c(=O)c(CN(CC3CCCO3)C(=O)Nc3ccccc3)cc2c1", "note": "(centres undefined)", "activity change": "8.12%"}
{"smiles": "C[C@@H]1CN([C@@H](C)CO)S(=O)(=O)c2ccc(C#Cc3cccc(F)c3)cc2O[C@H]1CN(C)S(=O)(=O)c1cn(C)cn1", "activity change": "7.52%"}
{"smiles": "CC1=C(N2CCN(c3ncccn3)CC2)CCC1=O", "activity change": "-6.3%"}
{"smiles": "CSc1ncnc2c1ncn2CCCNCC1CCCCC1", "activity change": "-15.7%"}
{"smiles": "O=C(C1CCCO1)N1CCN(C(=O)C23CC4CC(CC(C4)C2)C3)CC1", "note": "(centres undefined)", "activity change": "3.39%"}
{"smiles": "Cc1cccc(NC(=O)CSCC(=O)Nc2nnc(C3CC3)s2)c1", "activity change": "-6.65%"}
{"smiles": "Cc1cc(-c2ccc(C)c(S(=O)(=O)NC(C)Cc3ccco3)c2)on1", "note": "(centres undefined)", "activity change": "-6.2%"}
{"smiles": "Cc1ccccc1C(=O)Nc1cccc(-c2nnc(SCC(=O)O)n2C)c1", "activity change": "-82.3% (active)"}
{"smiles": "COc1ccc(C(=O)NC2CC2)cc1OC1CCN(Cc2ccc(SC)cc2)CC1", "activity change": "-111% (active)"}
{"smiles": "O=C(c1ccc(Cl)c([N+](=O)[O-])c1)N1CCN(c2ccccc2)CC1", "activity change": "9.67%"}
{"smiles": "COc1ccc(N)cc1NC(=O)CN1CCOCC1", "activity change": "1.24%"}
{"smiles": "COc1ccc([C@H]2N[C@]3(CCCN(CC4CCCCC4)C3=O)[C@H]3C(=O)N(C)C(=O)[C@@H]23)cc1", "activity change": "4.21%"}
